# Assay results taken from PubChem BioAssay (NCATS).
# Results filed as inconclusive are left out. A number with no mark means an inactive call. Activity calls are given as the source filed them. Unless noted, calls follow the shape of the dose curve; as a rule, active = well fitted inhibition curve with a large enough effect; inconclusive = small, poorly fitted or top-dose-only effect; inactive = no such curve, though single readings can be large or run the other way.
# Assay: S16 Schwann cell PMP22 intronic element firefly luciferase assay (AID 624032); also: nearly all actives have a fitted effect of over 30% in size; also: potency is read from the fitted curve at half-maximal effect;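 as to activity change, negative = inhibition: plate controls were DMSO for no effect and PTC124 positive control mean for full effect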
# Conditions: S16 rat Schwann cells, PMP22 element FLuc, 24 h; series mostly up to 57.5 µM; activity change, negative = inhibition: at the top concentration
# In short: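 Rat S16 Schwann cells stably carrying a PMP22 intronic element-driven Fluc reporter were seeded overnight, then exposed to compounds for 24 h at 37 °C. Luminescence was normalized to PTC124 (positive control) and DMSO (0% activity).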
Compound,"activity change, negative = inhibition",Potency
O=C(N/N=C/c1ccc([N+](=O)[O-])o1)c1cc([N+](=O)[O-])cc([N+](=O)[O-])c1O,11.1%,
CN1C(=O)COc2c(C(=O)NC3CN4CCC3CC4)cc(Cl)cc21 (stereo not given),0.287%,
CN1C(=O)NC(=O)C(C)(C2=CCCCC2)C1=O (stereo not given),14.9%,
COC1CC(=C(c2cccs2)c2cccs2)C[N+](C)(C)C1 (stereo not given),-12.1%,
C[C@](O)(CS(=O)(=O)c1ccc(F)cc1)C(=O)Nc1ccc(C#N)c(C(F)(F)F)c1,,16.1 µM (active)
NC(=O)CS(=O)C(c1ccccc1)c1ccccc1 (stereo not given),7.7%,
O=C1OC(c2ccc(O)c(S(=O)(=O)O)c2)(c2ccc(O)c(S(=O)(=O)O)c2)c2c(Br)c(Br)c(Br)c(Br)c21,7.17%,
O=C(O[C@H]1CN2CCC1CC2)N1CCc2ccccc2[C@@H]1c1ccccc1,57.1%,
CC(C)(C)NCC(O)c1cc(Cl)c(N)c(C(F)(F)F)c1 (stereo not given),-15.4%,
CCC1(CC)C(=O)C=CNC1=O,13.4%,
COc1ccc2c(c1)C13CCCC[C@@H]1C(C2)N(C)CC3 (stereo not given in full),1.47%,
CCC1(c2ccccc2)C(=O)N(COC)C(=O)N(COC)C1=O,-24.7%,
CNC(C)(C)Cc1ccccc1,-11.8% [at 25.7 µM],
NC(=O)CC[C@@H]1NC(=O)[C@H](Cc2ccccc2)NC(=O)[C@H](Cc2ccc(O)cc2)NC(=O)[C@@H](N)CSSC[C@@H](C(=O)N2CCC[C@H]2C(=O)N[C@@H](CCCN=C(N)N)C(=O)NCC(N)=O)NC(=O)[C@H](CC(N)=O)NC1=O,-21.9%,
O=C(Nc1ccc(Br)cc1)c1cc(Br)cc(Br)c1O,-9.04%,
COP(=S)(OC)Oc1ccc(S(=O)(=O)N(C)C)cc1,12.4%,
NNc1ccccc1,10.2%,
CC(C)COC(=O)c1ccc(N)cc1,134%,
O=c1oc2ccccc2c(O)c1Cc1c(O)c2ccccc2oc1=O,-19.3% [at 25.7 µM],
O=C1CN=C(c2ccccc2)c2cc([N+](=O)[O-])ccc2N1,-17.9%,
COCCCOc1ccnc(CS(=O)c2nc3ccccc3[nH]2)c1C (stereo not given),87.9%,
c1ccc2c(c1)sc1ccccc12,-11.9%,
CN1C(=O)C(O)N=C(c2ccccc2)c2cc(Cl)ccc21 (stereo not given),-18.6%,
CN=C(NC#N)NCCSCc1nc[nH]c1C,23.2%,
Cn1c(=O)c2[nH]cnc2n(C)c1=O,2.72%,
COc1c2c(cc3c1OCO3)CCN(C)C2,-15.6% [at 25.7 µM],
CN1C(=O)CC(=O)N(c2ccccc2)c2cc(Cl)ccc21,-12.5%,
C=CCc1ccc(O)c(OC)c1,19.1%,

# Assay: S16 Schwann cell PMP22 intronic element beta-lactamase assay (AID 624044; calls by dose curve;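 also: 0% = DMSO and -100% = potassium clavulanate positive control; nearly all actives have a fitted effect of over 15% in size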)
# Conditions: S16 rat Schwann cells, PMP22 element beta-lactamase FRET, 24 h; series mostly up to 38.3 µM; ratio activity, negative = inhibition: at the top concentration
# In short: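 Beta-lactamase reporter under a PMP22 intronic regulatory element in stable S16 rat Schwann cells; 24 h compound exposure. 460 nm blue signal normalized between DMSO (0%) and potassium clavulanate, with 535 nm FRET tracking viability; curves classed by r2 and response.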
row,Compound,"ratio activity, negative = inhibition"
1,O=C(N/N=C/c1ccc([N+](=O)[O-])o1)c1cc([N+](=O)[O-])cc([N+](=O)[O-])c1O,9.12%
2,O=C1OC(c2ccc(O)c(S(=O)(=O)O)c2)(c2ccc(O)c(S(=O)(=O)O)c2)c2c(Br)c(Br)c(Br)c(Br)c21,6.43%
3,COc1ccc2c(c1)C13CCCC[C@@H]1C(C2)N(C)CC3 (stereo not given in full),-1.29%
4,O=C(Nc1ccc(Br)cc1)c1cc(Br)cc(Br)c1O,0.295%
5,COP(=S)(OC)Oc1ccc(S(=O)(=O)N(C)C)cc1,1.31%
6,O=C1CN=C(c2ccccc2)c2cc([N+](=O)[O-])ccc2N1,-4.49%
7,CN1C(=O)C(O)N=C(c2ccccc2)c2cc(Cl)ccc21 (stereo not given),0.531%
